Assay results from ChEMBL document CHEMBL1157539, “Thousands of chemical starting points for antimalarial lead identification” (Nature, 2010).

tested on: Plasmodium falciparum; experiment: GSK_TCMDC: Inhibition of Plasmodium falciparum 3D7 in whole red blood cells, using parasite LDH activity as an index of growth. Test compounds present at 2uM; format: functional

Row | Structure (SMILES) | Inhibition [%]
1 | CCCc1cc(OC)c(CC2c3cc(O)c(C)cc3CCN2C)cc1OC.Cl (stereo not given) | 99
2 | Cc1cc(C)c(O)c(-c2cc(C(=O)Nc3ccc(S(=O)(=O)N4CC(C)OC(C)C4)cc3)[nH]n2)c1 (stereo not given) | 95
3 | CC(=O)c1sc(Cc2nc3ccccc3s2)nc1C | 94
4 | Cc1ccc2c(=O)cc(CCc3cccc(F)c3F)n(CC(=O)N(Cc3ccc(-c4ccc(C(F)(F)F)cc4)cc3)C3CCN(C)CC3)c2n1.O=C(O)C(O)C(O)C(=O)O | 86
5 | CC(C)c1ccc(CN2CCC(CNC(=O)c3cc(-c4cccc(C(F)(F)F)c4)cs3)C2)cc1.O=C(O)C(F)(F)F (stereo not given) | 99
6 | Nc1nccc2ccc(-c3ccnc(NCc4cccnc4)n3)cc12 | 100
7 | CS(=O)(=O)N(c1ccc(F)cc1)c1cc(C(=O)N[C@@H](Cc2ccccc2)[C@H](O)CNCc2cccc(C(F)(F)F)c2)cc(N2CCCC2=O)c1.O=CO | 91
8 | COc1ccc2nccc([C@@H](O)CN3CCC(NC(=O)C(c4ccccc4C)N4CCC(Cc5ccccc5)CC4)CC3)c2c1 (stereo not given in full) | 100
9 | O=S(=O)(Nc1ccc(CCN2CCC(N3CCCCC3)CC2)cc1)c1ccc(Cl)cc1 | 100
10 | CNc1ccc(CNCc2cccc(-c3ccc(-c4nc5cc(C(F)(F)F)ccc5[nH]4)cc3)c2)cc1.O=C(O)C(F)(F)F | 100
11 | O=C(Nc1cccc(-c2ccc(-c3nc4cc(F)ccc4[nH]3)s2)c1)c1ccncc1 | 96
12 | Cc1cc2nc(-c3ccc(/C=C/C(=O)NCCCc4ccccc4)cc3)[nH]c2cc1C | 96
13 | CCOc1c(CNCCCNc2nc3ccccc3[nH]2)cc(Br)cc1OC.Cl | 99
14 | O=C(Nc1cccc(-c2cc(-c3c(Cl)cccc3Cl)no2)c1)c1cncc(-c2cccs2)c1 | 91
15 | Cc1cc(N)c2cc(NC(=O)CCC(=O)Nc3ccc4nc(C)cc(N)c4c3)ccc2n1 | 85
16 | CCOc1ccc(-c2nc(NC(=O)COc3ccc(OC)cc3)sc2C)cc1 | 99
17 | COc1cccc(-c2ccc3c(-c4cccc(NC(C)=O)c4)cnc(N)c3c2)c1.O=CO | 99
18 | CC(C)NCc1ccc(-c2ccc(-c3nc4cc(F)ccc4[nH]3)cc2)cc1.O=C(O)C(F)(F)F | 100

Row | Structure (SMILES) | Inhibition [%]
19 | COc1ccc(S(=O)(=O)NCCC2CCN(CCCCCNC(=O)C=Cc3ccc(Cl)c(Cl)c3)CC2)cc1 | 87
20 | O=C(NCCCN1CCOCC1)c1cccc(Nc2nccc(Nc3ccc(Oc4ccccc4)cc3)n2)c1 | 98
21 | CCCNC(=O)Nc1cc2cc(-c3ccc(CN4CCCC4)cc3)ccc2n2c(C)nnc12 | 93
22 | CCNc1cc(C)nc(Nc2ccc(NS(=O)(=O)c3ccccc3)cc2)n1 | 100
23 | Cc1nnsc1C(=O)Nc1ccc(-c2cccc(-c3nc4cccc(C)c4[nH]3)c2)cc1 | 98
24 | CS(=O)(=O)Nc1ccc(OCCCCCCOc2ccc(NS(C)(=O)=O)cc2)cc1 | 93
25 | CCc1ccc(NC(=O)c2ccc(CN3CCCN(Cc4cccc(Cl)c4)CC3)cc2)cc1.O=C(O)C(F)(F)F | 84
26 | CC(Cc1ccc(CNC(=O)NCc2ccc(CC(C)NCCc3cccc(Cl)c3)cc2)cc1)NCCc1cccc(Cl)c1 (stereo not given) | 100
27 | CCc1cc([C@H]2O[C@@H](n3cnc4c(NCC(c5ccccc5)c5ccccc5)nc(NCCNc5ccccn5)nc43)[C@H](O)[C@@H]2O)on1.O=CO | 94
28 | CC=CC1CCNC(C(O)c2ccnc3ccc(OC)cc23)C1 (stereo not given) | 91
29 | Cc1n[nH]c2ccc(-c3cc(OC[C@@H](N)Cc4ccccc4)cnc3-c3ccccc3OCc3cccc(F)c3)cc12.O=C(O)C(F)(F)F | 91
30 | CC(=O)N1Cc2ccccc2C1=O | 97
31 | COCCCNc1sc(S(=O)(=O)c2ccccc2)nc1S(=O)(=O)c1ccc(Cl)cc1 | 95
32 | CC(C)C[C@H](NC(=O)c1cc(-c2ccc(F)cc2)no1)C(=O)O.CC(C)C[C@H](NC(=O)c1conc1-c1ccc(F)cc1)C(=O)O | 82
33 | CCC(C)OC(=O)C1=C(C)NC2=C(C(=O)CC(c3ccc(OC)c(OC)c3)C2)C1c1cccc(O)c1 (stereo not given) | 100
34 | O=C(NCCN1CCCC1)c1cccc(-c2ccc(-c3nc4cc(F)ccc4[nH]3)cc2)c1 | 99
35 | Cc1ccc(C)c2sc(N(CCCn3ccnc3)C(=O)c3ccco3)nc12.Cl | 96
